Only some compounds are listed: those with a hit (about 2.6% of all), similar ones and a draw of the others.
EBV LMP1 NFkB: EBV LMP1-driven NF-kappaB luciferase reporter inhibitors, primary screen, cell-based, luminescence, single point; 350,000 tested, 0.69% active; AID 504558, 2011; inhibition, % at 12.5 µM; LMP1-induced NF-kappaB luciferase reporter cells; in the data active means inhibition above about 41%; inconclusive means no clear call, values can overlap the other calls;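 further: 0% = neutral control wells and 100% = reference inhibitor control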
TROY NFkB inh: inhibitors of TROY-driven NF-kB signaling, primary screen, Q293 LMP1-TROYcd cells, NF-kB luciferase, uHTS; Q293 LMP1-TROYcd NF-kB luciferase reporter, 4 h; inhibition, % at 10 µM; 360,000 tested, 0.98% active;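 active means compounds whose plate-normalised and pattern-corrected inhibition of the luciferase reporter signal at the single screening dose is 50% or more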
EWS-Fli inh: EWS/Fli-driven NR0B1 reporter inhibitors, primary screen, A673 cells, NR0B1 luciferase, luminescence, MLPCN library; inhibition, % at 12.6 µM; viability-normalised; 350,000 tested, 0.67% active;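 active means mean inhibition of at least 50% after viability correction, with every replicate also passing that limit; inconclusive means mean reaches 50% but only one of two replicates passes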;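 further: firefly luciferase signal divided by Alamar Blue viability fluorescence both relative to DMSO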
TWEAK Fn14 block: inhibitors of TWEAK-Fn14 signaling, primary screen, luciferase reporter cells, uHTS. inhibition, % at 10 µM. TWEAK-stimulated Fn14 reporter cells, luciferase luminescence, 8 h. AID 1159606, 2016. 360,000 tested, 2% active; in the data active means inhibition above about 50%
LGR2 inh: inhibitors of bursicon-induced LGR2 CRE-luciferase signal, primary screen, cell-based, HEK293, CRE-luciferase reporter, bursicon stimulation; 380,000 tested, 0.35% active; inhibition, % at 9.99 µM; bursicon-stimulated, 4 h;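 active means drop in luminescence signal, shown as inhibition above about 50% in the replicate tests, limit read from the data, passing the limit was not always enough; inconclusive means probably only some replicates passing the limit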;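 further: agonist challenge used bursicon conditioned medium at about half maximal strength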
An asterisk follows results filed as active; ? = inconclusive; nt = no result shown.

SMILES	EBV LMP1 NFkB	TROY NFkB inh	EWS-Fli inh	TWEAK Fn14 block	LGR2 inh
CC(C)CC(=O)/C(=C\c1ccc(Cl)cc1Cl)n1cncn1	8	74*	nt	106*	nt
COCCn1c(C)cc(C(=O)Cn2nc(C(=O)O)c3ccccc3c2=O)c1C	-24	42	-58	69*	-83
C[C@@H]1CN([C@@H](C)CO)C(=O)c2cc(-c3cncnc3)cnc2O[C@H]1CN(C)C(=O)Cc1ccccn1	nt	nt	10	nt	-6
CC(=O)Nc1ccc(-c2csc(Nc3cc(C)ccn3)n2)cc1	-4	30	-29	50*	-15
O=C(Cn1cnc2c(NCc3ccccc3)ncnc21)NCc1ccccc1	-9	20	56*	30	7
CCN1C/C(=C\c2cccc([N+](=O)[O-])c2)C(=O)/C(=C/c2cccc([N+](=O)[O-])c2)C1	91*	2	82*	93*	24
O=C(N/N=C/c1ccc(Cl)cc1)c1cc(-c2cccnc2)nc2ccccc12	-17	18	52*	-18	-12
Cc1cc(OCc2nc(N)nc(N)c2-c2ccc(Cl)c(Cl)c2)ccc1[N+](=O)[O-]	2	15	63*	30	22
C[C@H]1CN([C@@H](C)CO)C(=O)Cc2cc(NC(=O)c3ccncc3)ccc2O[C@@H]1CN(C)C	nt	nt	-12	nt	6
CCCC#Cc1ccc([C@H]2[C@@H](CO)N3CCCCN(CC4CCOCC4)C[C@H]23)cc1	nt	nt	-4	nt	-1
O=[N+]([O-])c1cccc(N=Nc2ccc(O)cc2O)c1	-1	-15	-18	59*	19
Oc1ccc(-c2cnc3c(Nc4cccc(OC(F)(F)C(F)F)c4)nccn23)cc1	nt	-5	25	31	-13
Cc1cc(C)n(S(=O)(=O)c2ccc(Cl)cc2)n1	-3	0	1	7	-10
O=C(Nc1ccccc1)Nc1cccc2ccccc12	-3	-49	-18	-40	-19
c1ccc(-c2ccc(-c3nc(-c4ccncc4)no3)cc2)cc1	3	30	nt	65*	nt
Cn1c(=N)n(CC(=O)O)c2ccccc21	0	-33	nt	8	nt
Cc1csc(N/N=C/c2ccccn2)n1	?	-4	42	72*	69*
C[C@@H]1CN([C@H](C)CO)C(=O)c2cc(NC(=O)Nc3ccc(F)cc3)ccc2O[C@@H](C)CCCCO[C@@H]1CN(C)Cc1ccccc1	nt	nt	7	nt	26
CCOc1c(Br)cc(CNc2ccc3c(c2)OCCO3)cc1OC	19	59*	nt	85*	nt
Cc1[nH]n(-c2ccccc2)c(=O)c1N=Nc1cccc(C(=O)O)c1	2	-48	62*	58*	24
OC[C@H]1[C@H](c2ccc(-c3cccnc3)cc2)[C@@H]2CN(CC3CCOCC3)CCCCN12	nt	nt	-4	nt	nt
CS(=O)(=O)c1ccc(C(=O)OCC(=O)NC23CC4CC(CC(C4)C2)C3)cc1[N+](=O)[O-]	-6	73*	nt	102*	-3
CC(=O)Nc1ccc(-c2ccnc3c2CC(C(=O)NCC2CC2)O3)cc1 (configuration not stated)	nt	6	6	22	12
CCOc1ccc(S(=O)(=O)N(C)c2ccc(OCC(=O)NC3=NCCS3)cc2)cc1	1	-19	-14	9	-8
CC(=O)c1ccc(-n2c(CCC(=O)O)ccc2-c2ccccc2)cc1	-13	58*	-2	76*	-6
SMILES	EBV LMP1 NFkB	TROY NFkB inh	EWS-Fli inh	TWEAK Fn14 block	LGR2 inh
Cc1cc(/C=C2\SC(=S)N(C)C2=O)c(C)n1-c1ccccc1O	0	61*	-60	96*	-32
COc1cccc(CNc2nc(NCC3CC3)nc3ccsc23)c1OC	nt	25	15	18	0
COc1cc(-c2cc3nc(NCCOc4ccccc4)ccn3n2)cc(OC)c1OC	nt	23	46	58*	-5
O=[N+]([O-])c1ccc(-[n+]2ccc3ccccc3c2)c([N+](=O)[O-])c1	11	-19	43	57*	-4
Cc1cccc(-c2cc(C(=O)Nc3sc(C)c(C)c3C(N)=O)c3ccccc3n2)c1	27	30	nt	5	nt
COc1ccccc1C=CC(=O)C=Cc1ccccc1OC	66*	-36	39	80*	-19
CCC(CC)NC(=O)c1cc2c(C)nn(Cc3ccccc3Cl)c2s1	6	nt	nt	74*	nt
CC(C)CC#Cc1ccc([C@@H]2[C@@H](CO)N3C(=O)CN(C(=O)c4cnccn4)C[C@H]23)cc1	nt	nt	3	nt	-2
COc1cc(Nc2nc(-c3ccccc3)c3cc(C)ccc3n2)cc(OC)c1OC	-21	-13	nt	69*	nt
COc1ccc(S(=O)(=O)N2CCC(C(=O)NC3CC3)CC2)cc1	4	3	2	-18	-24
COc1ccc(S(=O)(=O)N2CCCC2C(=O)Nc2ccc(C)cc2)cc1 (configuration not stated)	-1	8	nt	-12	nt
Cc1noc(C)c1NC(=O)N(C)C[C@H]1Oc2ccc(NC(=O)CCN3CCOCC3)cc2C(=O)N([C@@H](C)CO)C[C@@H]1C	nt	nt	3	nt	3
O=C(CCN1CCCCC1)N[C@H]1CC[C@@H](CCNS(=O)(=O)c2ccccc2)O[C@@H]1CO	nt	nt	-6	nt	1
O=C(Nc1ccccc1Cl)c1ccc(C(=O)Nc2ccccc2Cl)cc1	85*	62*	4	-3	2
Cc1cc(/C=C2/C(=N)N3C(c4ccccc4)=CSC3=NC2=O)c(C)n1-c1ccccc1	-19	-41	nt	-8	2
O=C(/C=C/c1ccccc1Br)c1ccc2c(c1)OCO2	1	-4	-51	27	-18
COc1ccc(S(=O)(=O)N(C)C[C@@H]2OCCCC[C@H](C)Oc3ccc(NS(=O)(=O)c4ccc(Cl)cc4)cc3C(=O)N([C@@H](C)CO)C[C@H]2C)cc1	nt	nt	8	nt	5
C[C@H](CO)N1C[C@H](C)[C@@H](CN(C)C(=O)CC2CC2)Oc2ncc(C#CC3(O)CCCC3)cc2C1=O	nt	nt	-3	nt	-7
CCOC(=O)CN(C(=O)CSc1nnc2c(n1)[nH]c1ccc(OC)cc12)c1ccc(F)cc1	4	74*	nt	66*	nt
CCN=c1scc(C)n1/N=C/c1cc(Br)c(O)c(Br)c1	7	53*	4	10	21
COC(=O)/C=c1\[nH]c2nnc(C)n2c1=O	-14	50*	1	-12	12
CCOC(=O)c1c(C)oc2c1c(C(c1cccnc1)N1CCOCC1)c(O)c1ccccc12 (configuration not stated)	5	-9	nt	98*	nt
C[C@@H]1CN([C@H](C)CO)C(=O)Cc2cc(NS(C)(=O)=O)ccc2O[C@@H]1CN(C)C(=O)Nc1cccc2ccccc12	nt	nt	nt	nt	3
CC(C)Nc1nnc(SCC(=O)c2c(N)n(Cc3ccccc3)c(=O)n(C)c2=O)s1	64*	-15	nt	19	nt
Cc1cccc(-n2ccnc2SCC(=O)Nc2ccc3c(c2)OCCO3)c1	-5	51*	nt	6	-46
